# Source: PubChem BioAssay (NCI)
# About 83,000 compounds went through this panel and 20% of them were active in at least one assay; those are over-represented in the sample as a whole.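 Method: cells in 96-well plates; compound added at one concentration; 48 h incubation; percent growth measured; values under 10 scored active.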 Unmarked numbers belong to inactive results. Active and inactive are the calls of the source.
# Test system: HL-60(TB) leukemia
# Assay: NCI-60 one-dose screen, 48 h (100 = growth as untreated, 0 = no growth, -100 = all killed)
# Details: 10 µM unless noted
row,Structure (SMILES),growth
1,Brc1ccccc1/C=N/Nc1nc(N/N=C/c2ccccc2Br)nc(N2CCOCC2)n1,80.5%
2,CCOC(=O)/C(F)=C/C1CC1C1CCCCC1 (stereo not drawn),98.7%
3,O=C(c1ccc(O)cc1)C1[C@H](c2ccc(Cl)cc2)[C@@H](c2ccccc2)NC12C(=O)Nc1ccc(Cl)cc12 (stereo partly drawn),38.5%
4,O=c1[nH]c2ccccc2cc1CSc1ccccc1Nc1nccc(-c2ccc(C(F)(F)F)cc2)n1,90%
5,COc1ccc(/C=C2\SC(=Nc3cc(C)on3)NC2=O)cc1,94.6%
6,CC1CCN(S(=O)(=O)c2ncsc2-c2ccccc2)CC1,72.3%
7,O=S(=O)(Nc1ccc(I)cc1Cl)c1ccc(-c2cnc(C3CC3)o2)cc1,9.69% (active)
8,CNc1sc(S(=O)(=O)NC)nc1S(=O)(=O)c1ccc(C)cc1,101%
9,CNC1CCc2c(sc(NC(=O)c3ccc(C(C)(C)C)cc3)c2C(N)=O)C1 (stereo not drawn),-69.3% (active)
10,O=C(/C=C/c1cccc(O)c1)c1ccc(O)cc1,72.3%
11,CC(C)=CCc1c2c(c(O)c3c1O[C@]14C(=C[C@@H]5C[C@H]1C(C)(C)O[C@@]4(C/C=C(/C)C(=O)O)C5=O)C3=O)CC(O)C(C)(C)O2 (stereo partly drawn),-17.2% (active)
12,Clc1ccc(N/N=c2/oc3ccccc3cc2-c2cc3ccccc3[nH]2)cc1,88.7%
13,CCO/C=N/C1=C(C#N)C(c2ccc(F)cc2)c2sc3c(C)cccc3c2O1 (stereo not drawn),-22.8% (active)
14,O=C(CCCCCCNC(=O)C(O)(O)C(F)(F)F)Nc1ncc(-c2ccc(Br)cc2)s1,6.28% (active)
15,Cc1[nH]c(C(=O)Nc2ccc(S(=O)(=O)N3CCCCC3)cc2OCCOCCOCCOCCOCCOCCOCCOCCOCCOc2cc(S(=O)(=O)N3CCCCC3)ccc2NC(=O)c2[nH]c(C)c3c2CCCCC3=O)c2c1C(=O)CCCC2,10.7%
16,COc1ccc(Cn2cc3c(c2-c2cc(OC)c(OC)c(OC)c2)CCc2c(CN4CCCC4)noc2-3)cc1,3.57% (active)
17,C=C(C)[C@@H]1CC[C@]2(C(=O)NCCCN(CCC#N)CCC#N)CC[C@]3(C)[C@H](CC[C@@H]4[C@@]5(C)CCC(=O)C(C)(C)[C@@H]5CC[C@]43C)[C@@H]12,96.3%
18,Clc1cccc(/C=N/Nc2nc(N/N=C/c3cccc(Cl)c3Cl)nc(N3CCCCC3)n2)c1Cl,106%
19,Cc1ccc(-c2cc3nc(C(Cl)Cl)nc(-c4ccco4)n3n2)cc1,-11.9% (active)
20,O=C(Nc1cc(Cl)cc(Cl)c1)Nc1nc2ccc([N+](=O)[O-])cc2s1,-50.1% (active)
21,COc1cccc(OC)c1-c1nnn(C)c1C(=S)N1CCN(c2ccc([N+](=O)[O-])cc2Cl)CC1,44.3%
22,CCO/C=N/C1=C(C#N)C(c2ccc(OC)cc2)c2sc3c(C)cccc3c2O1 (stereo not drawn),-18.5% (active)
23,Clc1ccc2c(NCCCN3CCOCC3)c3oc4ccc(Cl)cc4c3nc2c1,67.7%
